{
  "source": "PubChem BioAssay (NCATS)",
  "note": "Records with an inconclusive call do not appear. Entries that show only a call come without a potency. Unmarked numbers belong to inactive results. Activity calls are given as the source filed them. The call rests on the fitted dose curve; in most records, active means well fitted curve in the direction sought with a large enough effect; inconclusive means small, poorly fitted or top-dose-only effect, or another doubt; inactive means no such curve, though single readings can be large or run the other way. Potency means the concentration at half of the fitted maximal effect.",
  "data": [
    {"molecular_target": "Nuclear receptor subfamily 1 group I member 3 (Homo sapiens) (UniProt Q14994)", "sequence (Q14994 whole entry, looked up)": "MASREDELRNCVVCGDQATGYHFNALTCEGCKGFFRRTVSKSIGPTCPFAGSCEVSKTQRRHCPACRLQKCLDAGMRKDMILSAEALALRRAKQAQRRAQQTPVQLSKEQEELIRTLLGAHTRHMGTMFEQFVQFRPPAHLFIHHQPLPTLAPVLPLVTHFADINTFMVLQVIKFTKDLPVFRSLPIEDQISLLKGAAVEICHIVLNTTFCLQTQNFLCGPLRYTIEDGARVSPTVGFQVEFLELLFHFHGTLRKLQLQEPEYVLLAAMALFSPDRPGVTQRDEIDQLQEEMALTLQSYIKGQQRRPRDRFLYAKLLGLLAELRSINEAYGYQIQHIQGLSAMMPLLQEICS", "test": "Primary qHTS for antagonist of constitutive androstane receptor (CAR) against the NCATS DSHEA and TCM libraries (AID 1794836);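 on activity change, negative = inhibition: HepG2 cells stably expressing hCAR with CYP2B6 luciferase reporter stimulated by CITCO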", "settings": "CAR reporter cell assay, antagonist mode, luciferase; series mostly up to 40 µM", "excerpt": "Assay Development and Screening Technology Laboratory (ADST)\nNational Center for Advancing Translational Sciences (NCATS), Rockville, MD\nNational Institute of Health (NIH), Bethesda, Maryland\nDietary Supplements and Natural Products have minor oversight of their safety and efficacy. We assembled a collection of Dietary Supplements and Natural Products (DSNP) as well as Traditional Chinese Medicinal (TCM) Plant extracts, which were screened against an in vitro panel of assays, including a liver cytochrome p450 enzyme panel, CAR/PXR signaling pathways, and P-gp transporter assays, to assess their activity. This pipeline facilitated the interrogation of Natural Product-Drug Interaction (NaPDI) through prominent metabolizing pathways. In addition, we compared the activity profiles of the DSNP/TCM substances with those of an approved drug collection. Many of the approved drugs have well-annotated mechanisms of action (MOA) while the MOAs for most of the DSNP and TCM samples remain unknown. Based on the premise that compounds with similar activity profiles tend to share similar targets or MOA, we clustered the library activity profiles to identify overlap with the NCATS Pharmaceutical Collection to predict the MOAs of the DSNP/TCM substances. Overall, we highlight four significant bioactivity profiles (measured by p-values) as examples of this prediction.\nTo this end, we profiled both collections for potential CAR and/or PXR activity, employing a previously published 1536-well qHTS assay.\nPROTOCOL TABLE (as described by Inglese J, Shamu CE and Guy RK. 2007)\nSEQUENCE No. (e.g., 1, 2, 3, etc.); […] (e.g., Cells, Incubation, Reagent, etc.); VALUE; DESCRIPTION.\n1; Cells; 4 uL; 1536-well white Greiner assay plate.\n2; Incubation; 5 hours; 37C, 95% humidity, 5% CO2.\n3; Compounds; 23 nL; Kalypsis pin tool (Wako USA) equipped with 1536-well pin head to transfer to the assay plates.\n4; Reagent; 1 uL; 48 uM CITCO (final concentration).\n5; Incubation; 24 hours; 37C, 5% CO2.\n6; Detection Reagent 1; 1 uL; CellTiter-Fluor (Promega).\n7; Incubation; 1 hour; 37C, 5% CO2.\n8; Detector 1; Fluorescence intensity; ViewLux plate reader (excitation 405 nm, emission 540 nm).\n9; Detection Reagent 2; 4 uL; ONE-Glo Luciferase reagent (Promega).\n10; Incubation; 30 min; room temperature.\n11; Detector 2; Luminescence intensity; ViewLux.\nNOTES (numbers refer to Sequence numbers above)\n1. 4 uL of HepG2-CYP2B6-hCAR cells at 6.25 x 10^5 cells/mL (2,500 cells/well) were dispensed using a Multidrop Combi dispenser in tissue culture-treated 1536-well white assay plates (Greiner Bio-One) in the same culture media, without geneticin and blasticidin included.\n2. Plates were incubated for 5 hours at 37C, 95% humidity, and 5% CO2 to allow for cell attachment.\n3. Compounds (final concentrations of most substances ranged from 15.6 nM to 31.9 uM), positive control (for antagonist mode: PK11195 with a final concentration range 2.8 nM to 92 uM), and toxicity control tetraoctyl ammonium bromide (final concentration of 92 uM) were transferred (23 nL) via pintool (Wako Automation).\n4. After compound transfer, plates were dispensed with 1 uL of the known hCAR agonist 6-(4-Chlorophenyl)imidazo[2,1-b][1,3]thiazole-5-carbaldehyde O-(3,4-dichlorobenzyl)oxime (CITCO, final concentration of 48 uM) in the antagonist mode using a BioRAPTR FRDTM.\n6. 1 uL of CellTiter-Fluor (Promega, Madison, Wisconsin) was added using a BioRAPTR FRDTM.\n8. Fluorescence intensity (Ex/Em = 405 nm/540 nm) is obtained using the ViewLux plate reader to determine cell viability.\n9. 4 uL of ONE-Glo Luciferase reagent (Promega) was added to each well using the BioRAPTR FRDTM,\n10. Luminescence intensity is read using the ViewLux detector.", "values": [
      {"smiles": "C=C[C@H]1CN2CC[C@@]3(C(=O)Nc4ccccc43)[C@@H]2C[C@@H]1/C(=C\\OC)C(=O)OC", "Potency": "3.98 µM (active)"},
      {"smiles": "COC(=O)C1=CO[C@@H](C)[C@@H]2CN3CC[C@@]4(C(=O)Nc5ccccc54)[C@@H]3CC12", "note": "(stereo not given in full)", "Potency": "inactive"},
      {"smiles": "O=c1cc(-c2ccc(O)cc2)oc2cc(O[C@H]3OC(CO)C(O)C(O)C3O)cc(O)c12", "note": "(stereo not given in full)", "Potency": "inactive"},
      {"smiles": "O=C(/C=C/c1ccc(O)c(O)c1)O[C@@H]1CC(O)(C(=O)O)C[C@@H](OC(=O)/C=C/c2ccc(O)c(O)c2)C1O", "note": "(stereo not given in full)", "Potency": "inactive"},
      {"smiles": "C=C1CC[C@H](O)C/C1=C\\C=C1/CCC[C@]2(C)[C@@H]([C@H](C)CCCC(C)C)CC[C@@H]12", "Potency": "inactive"},
      {"smiles": "O=C(/C=C/c1ccc(O)c2c1[C@H](C(=O)O)[C@@H](c1ccc(O)c(O)c1)O2)O[C@H](Cc1ccc(O)c(O)c1)C(=O)O", "Potency": "inactive"},
      {"smiles": "CC(C)=CCC[C@](C)(O[C@@H]1O[C@H](CO[C@@H]2O[C@H](CO)[C@@H](O)[C@H](O)[C@H]2O)[C@@H](O)[C@H](O)[C@H]1O)C1CC[C@]2(C)[C@@H]1[C@H](O)CC1[C@@]3(C)CC[C@H](O[C@@H]4O[C@H](CO)[C@@H](O)[C@H](O)[C@H]4O[C@@H]4O[C@H](CO)[C@@H](O)[C@H](O)[C@H]4O)C(C)(C)[C@@H]3CC[C@]12C", "note": "(stereo not given in full)", "activity change, negative = inhibition": "-31.6% [at 8.32 µM]"},
      {"smiles": "COc1cc2c(cc1O)CC1NCCc3cc(OC)c(OC)c-2c31", "note": "(stereo not given)", "Potency": "inactive"},
      {"smiles": "C=C(C)C(CC=C(C)C)CC12CC(CC=C(C)C)C(C)(C)C(CC=C(C)C)(C(=O)/C(=C(\\O)c3ccc(O)c(O)c3)C1=O)C2=O", "note": "(stereo not given)", "Potency": "inactive"},
      {"smiles": "CC(C)(O)[C@@H]1CC[C@](C)([C@@H]2[C@H](O)C[C@]3(C)C4C[C@@H](O[C@H]5O[C@@H](CO)[C@H](O)[C@@H](O)[C@@H]5O)C5C(C)(C)[C@H](O[C@H]6OC[C@H](O)[C@@H](O)[C@@H]6O)CC[C@]56CC46CC[C@@]23C)O1", "note": "(stereo not given in full)", "Potency": "inactive"},
      {"smiles": "CC(C)(O)[C@@H]1CC[C@](C)([C@H]2[C@@H](O)C[C@@]3(C)[C@@H]4C[C@H](O)[C@H]5C(C)(C)[C@@H](O[C@@H]6OC[C@@H](O)[C@H](O)[C@H]6O[C@@H]6O[C@H](CO)[C@@H](O)[C@H](O)[C@H]6O)CC[C@@]56C[C@@]46CC[C@]23C)O1", "Potency": "inactive"},
      {"smiles": "COc1cc(-c2oc3cc(O)cc(O)c3c(=O)c2O)ccc1O", "Potency": "inactive"},
      {"smiles": "O=C(O)CC(O)(C(=O)O)C(O)C(=O)O", "note": "(stereo not given)", "Potency": "inactive"},
      {"smiles": "O=c1c(O[C@@H]2O[C@H](CO)[C@H](O)[C@H](O)[C@H]2O)c(-c2ccc(O)c(O)c2)oc2cc(O)cc(O)c12", "Potency": "inactive"},
      {"smiles": "C=C[C@](C)(O)CCC=C(C)C", "Potency": "inactive"},
      {"smiles": "CC(C)=CCCC(C)(OC1OC(COC2OC(CO)C(O)C2O)C(O)C(O)C1O)C1CCC2(C)C1C(O)CC1C3(C)CCC(OC4OC(CO)C(O)C(O)C4OC4OC(CO)C(O)C(O)C4O)C(C)(C)C3CCC12C", "note": "(stereo not given)", "Potency": "inactive"},
      {"smiles": "CCCCC[C@H](O)CC(=O)CCc1ccc(O)c(OC)c1", "Potency": "inactive"},
      {"smiles": "CC(C)=CCC/C(C)=C/C=C/C(C)=C/C=C/C(C)=C/C=C/C=C(C)/C=C/C=C(C)/C=C/C=C(\\C)CCC=C(C)C", "Potency": "inactive"},
      {"smiles": "CCCCCCC/C=C/C(=O)CCc1ccc(O)c(OC)c1", "Potency": "inactive"},
      {"smiles": "Cc1ncc(COP(=O)(O)O)c(C)c1O", "Potency": "inactive"},
      {"smiles": "O[C@@H]1[C@@H](O)[C@H](OC/C=C/c2ccccc2)O[C@H](CO[C@@H]2OC[C@H](O)[C@H](O)[C@H]2O)[C@H]1O", "Potency": "inactive"},
      {"smiles": "CC/C=C\\C/C=C\\C/C=C\\C/C=C\\C/C=C\\C/C=C\\CCC(=O)O", "Potency": "inactive"},
      {"smiles": "CCCCCCCC/C=C/CCCCCCCCCC(=O)O", "Potency": "inactive"},
      {"smiles": "CCCCCC/C=C\\CCCCCCCC(=O)O", "Potency": "inactive"},
      {"smiles": "O=Cc1ccccc1O", "Potency": "inactive"},
      {"smiles": "C=C(C)C1CC=C(C)C(O)C1", "note": "(stereo not given)", "Potency": "inactive"},
      {"smiles": "COc1ccc2ccc(=O)oc2c1", "Potency": "inactive"},
      {"smiles": "C=C1CC/C=C(/C)CC[C@@H]2[C@@H]1CC2(C)C", "Potency": "inactive"},
      {"smiles": "O=C(OC[C@H]1O[C@@H](OC(=O)c2cc(O)c(O)c(O)c2)[C@H](OC(=O)c2cc(O)c(O)c(O)c2)[C@@H](OC(=O)c2cc(O)c(O)c(O)c2)[C@@H]1O)c1cc(O)c(O)c(O)c1", "Potency": "inactive"},
      {"smiles": "Oc1cccc(O)c1O", "Potency": "inactive"},
      {"smiles": "CC(=O)O[C@H]1[C@H](O[C@H]2CC[C@]34C[C@]35CC[C@]3(C)[C@@H]([C@@]6(C)CC[C@@H](C(C)(C)O)O6)[C@@H](O)C[C@@]3(C)[C@@H]5C[C@H](O[C@@H]3O[C@H](CO)[C@@H](O)[C@H](O)[C@H]3O)[C@H]4C2(C)C)OC[C@@H](O)[C@@H]1O", "Potency": "inactive"},
      {"smiles": "CCCCCCCCC[C@@H](O)CC(=O)CCc1ccc(O)c(OC)c1", "Potency": "inactive"},
      {"smiles": "C=C1C[C@@]23CC[C@H]4[C@@](C)(CCC[C@@]4(C)C(=O)O[C@@H]4O[C@H](CO)[C@@H](O)[C@H](O)[C@H]4O)[C@@H]2CC[C@]1(O[C@@H]1O[C@H](CO)[C@@H](O)[C@H](O[C@@H]2O[C@H](CO)[C@@H](O)[C@H](O)[C@H]2O)[C@H]1O[C@@H]1O[C@@H](C)[C@H](O)[C@@H](O)[C@H]1O)C3", "Potency": "inactive"},
      {"smiles": "C=C1C[C@@]23CC[C@H]4[C@](C)(CCC[C@]4(C)C(=O)O[C@@H]4O[C@H](CO)[C@@H](O)[C@H](O)[C@H]4O)[C@@H]2CC[C@]1(O[C@H]1O[C@@H](CO)[C@H](O)[C@@H](O)[C@@H]1O)C3", "Potency": "inactive"},
      {"smiles": "COc1ccc(/C=C/c2cc(OC)cc(=O)o2)cc1", "Potency": "inactive"},
      {"smiles": "Cc1ccc(C(C)C)cc1", "Potency": "inactive"},
      {"smiles": "CC12CC3(O)OC(O1)C1(COC(=O)c4ccc(O)cc4)C3CC21OC1OC(CO)C(O)C(O)C1O", "note": "(stereo not given)", "Potency": "inactive"},
      {"smiles": "CC[C@@H]1CN2CC[C@]3(C(=O)Nc4ccccc43)[C@@H]2C[C@@H]1/C(=C\\OC)C(=O)OC", "Potency": "3.98 µM (active)"},
      {"smiles": "C=C[C@H]1CN2CCc3c([nH]c4ccccc34)[C@H]2C[C@@H]1/C(=C\\OC)C(=O)OC", "Potency": "inactive"},
      {"smiles": "COc1cc2c(cc1O)C[C@H]1c3c(cc(OC)c(O)c3-2)CCN1C", "Potency": "inactive"}
    ]}
  ]
}
